Test [1] concerns the target Inward rectifier potassium channel 2 (Mus musculus) (UniProt P35561). Nature of the test: mouse Kir2.1 channel blockers, retest, confirmation, cell-based, FluxOR thallium flux, duplicate (AID 2032). The note with it: Kir2.1-expressing cells, FluxOR thallium flux fluorescence, at 10 µM; stronger effect = lower value.
A short description of test [2]: nonspecific thallium flux effects in parental HEK293 cells, confirmation, counter-screen for Kir2.1 inhibitor project, cell-based, FluxOR thallium flux, duplicate, single concentration (AID 2105;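 active = dye signal at least 3 control SD above or below untreated wells in both duplicates, raw fluorescence within 3, either direction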;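 for FluxOR signal as % of negative control (100 = no effect): percent is based on the flux ratio of peak minus minimum fluorescence over baseline F0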). The conditions noted are these: FluxOR thallium flux fluorescence, at 10 µM; 0% = unstimulated blank wells.
Test [3] can be described thus: nonspecific thallium flux increase in parental CHO-K1, confirmation, counter-screen for KCNQ2 potentiator project, cell-based, FluxOR thallium flux, duplicate (AID 2282;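 active = signal rise of at least 3 SD above the untreated control mean, in both duplicate wells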;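 note: counter screen of KCNQ2 potentiator hits so any rise reflects channel-independent effects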). The conditions noted are these: parental CHO-K1 cells, FluxOR thallium flux fluorescence; at 10 µM; stronger effect = higher value; zero = vehicle mean+3SD, 100% = vehicle-minus-blank window.
Test [4] addresses Potassium voltage-gated channel subfamily KQT member 1 (Homo sapiens) (UniProt P51787). Briefly: human KCNQ1 channel potentiation off-target, confirmation, selectivity assay for KCNQ2 potentiator project, cell-based, CHO, FluxOR thallium flux (AID 2283;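 active = fluorescence ratio rise of at least 3 SD of vehicle wells above their mean, in both replicate wells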;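 note: 0% = vehicle mean plus 3 SD and 100% = vehicle minus unstimulated blank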). The note with it: CHO KCNQ1 stable, FluxOR thallium flux fluorescence; at 10 µM; stronger effect = higher value; beyond 3SD, as % of vehicle-control signal.

Test [5] deals with Potassium voltage-gated channel subfamily KQT member 2 (Rattus norvegicus) (UniProt O88943). Briefly: rat KCNQ2 channel potentiators, confirmation, cell-based, CHO, FluxOR thallium flux, duplicate (AID 2287;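 active = fluorescence ratio rising 3 SD or more over the vehicle control mean in both replicates, plus primary screen hit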;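 note: peak minus minimum thallium fluorescence divided by baseline after K/Tl stimulus; 0% = vehicle mean plus 3 SD and 100% = vehicle minus unstimulated blank difference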). The note with it: CHO-KCNQ2 cells, FluxOR thallium flux fluorescence; at 10 µM; stronger effect = higher value.
In test [6] the target is Inward rectifier potassium channel 2 (Mus musculus) (UniProt P35561). Briefly: PubChem AID 2345.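 Note: 0% = vehicle mean plus 3 SD and 100% = vehicle minus no-stimulus blank window.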 The conditions noted are these: HEK293 Kir2.1, FluxOR thallium flux fluorescence; at 10 µM; stronger effect = higher value.
Sequence of Inward rectifier potassium channel 2 (Mus musculus) (P35561 whole entry, looked up): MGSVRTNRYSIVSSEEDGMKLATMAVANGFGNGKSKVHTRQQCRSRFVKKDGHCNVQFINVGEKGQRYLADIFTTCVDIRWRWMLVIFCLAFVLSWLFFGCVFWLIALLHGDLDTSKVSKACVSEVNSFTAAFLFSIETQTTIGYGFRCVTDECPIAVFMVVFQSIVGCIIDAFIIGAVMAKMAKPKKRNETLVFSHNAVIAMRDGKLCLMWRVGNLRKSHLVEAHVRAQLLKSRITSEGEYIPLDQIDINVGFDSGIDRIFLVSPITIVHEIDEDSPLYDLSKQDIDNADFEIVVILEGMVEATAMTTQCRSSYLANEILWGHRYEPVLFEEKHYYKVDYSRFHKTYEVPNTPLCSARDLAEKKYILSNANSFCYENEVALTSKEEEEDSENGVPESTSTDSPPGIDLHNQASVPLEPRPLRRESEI
Test [7] addresses Voltage-gated inwardly rectifying potassium channel KCNH2 (Homo sapiens) (UniProt Q12809). Briefly: hERG channel inhibition, counter-screen for Kir2.1 inhibitor project, cell-based, thallium flux (AID 2236; call rule not given here;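 note: host cells are CHO cells stably expressing hERG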). The conditions noted are these: hERG-expressing cells, at 10 µM; stronger effect = higher value.
Test [8] addresses Potassium channel subfamily K member 9 (Homo sapiens) (UniProt Q9NPC2). Briefly: KCNK9 channel inhibition, selectivity assay for Kir2.1 inhibitor project, cell-based (AID 2329; call rule not given here). The note with it: KCNK9-expressing cells, ion flux inhibition, at 10 µM; stronger effect = higher value.
Test [9] addresses Inward rectifier potassium channel 2 (Mus musculus) (UniProt P35561). Briefly: mouse Kir2.1 channel blockers, Kir2.1 inhibitor project, cell-based, secondary, automated electrophysiology (AID 463252; call rule not given here). The conditions noted are these: Kir2.1 cells, automated patch-clamp current inhibition, at 25 µM; stronger effect = higher value.
In test [10] the target is Potassium voltage-gated channel subfamily KQT member 2 (Rattus norvegicus) (UniProt O88943). Briefly: potentiators of retigabine-insensitive KCNQ2 W236L, mechanism study for KCNQ2 potentiator project, cell-based, rat KCNQ2 W236L, CHO, automated patch clamp (AID 2558;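 active = current increase at least 3 SD of the untreated controls above them in both duplicate recordings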). The conditions noted are these: at 25 µM; outcome: automated patch clamp current.

This is one part of the list. Unmarked numbers belong to inactive results. Active and inactive are the calls of the source.

Sequence of Voltage-gated inwardly rectifying potassium channel KCNH2 (Homo sapiens) (Q12809 whole entry, looked up): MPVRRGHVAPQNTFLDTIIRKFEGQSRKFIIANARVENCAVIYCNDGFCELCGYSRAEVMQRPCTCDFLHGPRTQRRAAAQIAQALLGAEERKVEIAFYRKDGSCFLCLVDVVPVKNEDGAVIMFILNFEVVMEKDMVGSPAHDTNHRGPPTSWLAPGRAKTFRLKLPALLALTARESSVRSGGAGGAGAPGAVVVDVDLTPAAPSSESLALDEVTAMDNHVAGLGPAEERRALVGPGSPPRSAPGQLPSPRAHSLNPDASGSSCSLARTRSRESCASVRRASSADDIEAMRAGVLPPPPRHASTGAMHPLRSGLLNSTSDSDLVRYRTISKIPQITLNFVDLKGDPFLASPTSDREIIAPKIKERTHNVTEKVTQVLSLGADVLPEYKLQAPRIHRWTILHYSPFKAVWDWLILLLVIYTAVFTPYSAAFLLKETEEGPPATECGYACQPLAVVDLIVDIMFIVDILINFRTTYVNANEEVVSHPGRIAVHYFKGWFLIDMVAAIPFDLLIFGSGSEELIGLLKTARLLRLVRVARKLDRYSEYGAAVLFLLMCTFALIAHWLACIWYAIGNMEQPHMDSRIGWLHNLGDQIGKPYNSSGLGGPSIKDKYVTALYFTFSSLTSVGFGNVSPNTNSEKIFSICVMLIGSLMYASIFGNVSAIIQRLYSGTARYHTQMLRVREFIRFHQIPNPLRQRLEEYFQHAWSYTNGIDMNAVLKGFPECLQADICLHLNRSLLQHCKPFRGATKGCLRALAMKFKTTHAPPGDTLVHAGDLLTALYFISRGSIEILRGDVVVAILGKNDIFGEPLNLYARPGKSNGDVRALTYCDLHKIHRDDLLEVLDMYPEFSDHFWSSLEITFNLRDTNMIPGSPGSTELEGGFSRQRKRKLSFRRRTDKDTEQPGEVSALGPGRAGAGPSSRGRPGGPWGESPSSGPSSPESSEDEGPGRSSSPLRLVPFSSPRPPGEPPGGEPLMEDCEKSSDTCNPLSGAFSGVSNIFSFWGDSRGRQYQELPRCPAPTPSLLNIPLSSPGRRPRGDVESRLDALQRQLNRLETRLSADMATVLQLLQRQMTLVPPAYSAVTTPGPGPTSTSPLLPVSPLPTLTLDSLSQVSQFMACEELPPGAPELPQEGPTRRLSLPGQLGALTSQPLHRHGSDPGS
Sequence of Potassium voltage-gated channel subfamily KQT member 1 (Homo sapiens) (P51787 whole entry, looked up): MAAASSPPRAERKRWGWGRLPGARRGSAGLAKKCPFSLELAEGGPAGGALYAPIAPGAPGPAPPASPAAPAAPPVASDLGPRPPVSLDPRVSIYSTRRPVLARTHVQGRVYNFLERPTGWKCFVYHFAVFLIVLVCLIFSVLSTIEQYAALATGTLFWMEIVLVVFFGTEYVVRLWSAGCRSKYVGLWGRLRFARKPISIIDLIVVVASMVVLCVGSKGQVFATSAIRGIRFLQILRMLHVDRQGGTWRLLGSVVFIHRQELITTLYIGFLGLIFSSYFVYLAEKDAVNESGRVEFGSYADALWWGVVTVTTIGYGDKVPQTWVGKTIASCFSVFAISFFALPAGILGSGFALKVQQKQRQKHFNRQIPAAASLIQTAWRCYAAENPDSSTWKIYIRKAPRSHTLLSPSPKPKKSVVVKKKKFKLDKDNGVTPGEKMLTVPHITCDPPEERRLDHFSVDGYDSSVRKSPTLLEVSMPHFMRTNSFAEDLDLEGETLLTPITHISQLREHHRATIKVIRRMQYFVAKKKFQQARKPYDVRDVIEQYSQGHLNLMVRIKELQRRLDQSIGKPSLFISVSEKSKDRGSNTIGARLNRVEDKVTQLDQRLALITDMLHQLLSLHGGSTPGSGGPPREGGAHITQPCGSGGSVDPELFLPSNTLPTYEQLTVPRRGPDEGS

`CC(C)(c1ccccc1)c1ccc(OCCN2CCCC2)cc1`: the Tl flux remaining, % of negative control (stronger effect = lower value) in [1] was 44% (active). The outcome in test [2] was inactive.
`CCCCCCCCCCOC(=O)Cn1c(COc2cccc(OC)c2)[n+](C)c2ccccc21`: the compound was classed as inactive in test [1] and in test [2].
Turning to `CCCCCCCCn1c2c(c(=N)c3c1CCC3)CCCC2`, in test [1], the Tl flux remaining, % of negative control (stronger effect = lower value) was 10% (active). For the same compound, the outcome in [2] was inactive.
In the same order, the values of `Cc1cc(C)c(C)c(S(=O)(=O)Nc2ccc(O)cc2)c1C` are 65.5% (active) and “inactive”.
As for `Clc1c(OCCCn2ccnc2)ccc2ccccc12`, the result in test [1] and in [2] was inactive.
`COc1cccc(CN(C)CC2CCCN(CCc3ccc(Cl)cc3)C2)c1OC` (stereo unspecified): the Tl flux remaining, % of negative control (stronger effect = lower value) in test [1] is 49% (active). For the same compound, the result in test [2] was inactive.
In the same order, the values of `COCCNC(=O)COc1ccc(N(C)S(=O)(=O)c2ccc3ccccc3c2)cc1` are 58% (active) and “inactive”.
As to `NC(N)=Nc1nc(-c2ccccc2)c2cc(Cl)ccc2n1`, the call in test [1] and in test [2] was inactive.
As to `COc1ccc(CN2CCC(c3nc4ccc(Cl)cc4[nH]3)CC2)cc1`, in test [1], the Tl flux remaining, % of negative control (stronger effect = lower value) is 30% (active). In test [2], the result was inactive.
With `COc1ccccc1CCNS(=O)(=O)c1cc2c3c(c1)C(C)C(=O)N3CCC2` (stereo unspecified), the Tl flux remaining, % of negative control (stronger effect = lower value) in [1] is 62% (active). Further, in test [2], the outcome was inactive.
For `COc1cc(/C=N/O)cc(Br)c1OS(=O)(=O)c1ccc(C)cc1`, in that order: 57.5% (active) and “inactive”.
`CN(Cc1ccccc1)CC(O)COc1ccc(CNCc2cc3ccccc3s2)cc1` (stereo unspecified): the Tl flux remaining, % of negative control (stronger effect = lower value) in [1] was 33.5% (active). Besides, the FluxOR signal as % of negative control (100 = no effect) in test [2] was 74.5% (active).
Consider `COc1ccc2c(c1)C=CC1(O2)N(CCO)c2ccccc2C1(C)C` (stereo unspecified), for which the outcome in [1] was inactive. Besides, the FluxOR signal as % of negative control (100 = no effect) in [2] was 53.5% (active).
In the case of `CC1CN(C(=O)CCC(=O)NCCCN2CCC(Cc3ccccc3)CC2)c2cc(Cl)ccc2O1` (stereo unspecified), the Tl flux remaining, % of negative control (stronger effect = lower value) in test [1] is 35.5% (active). Also, the result in test [2] was inactive.
In the same order, the values of `CCC(Cc1ccccc1)NS(=O)(=O)c1ccc2c(c1)NC(=O)CS2` (stereo unspecified) are 62% (active) and “inactive”.
For the compound `CCn1cc(CCC(=O)NCc2ccc(F)cc2)c2ccccc21`, in test [1], the Tl flux remaining, % of negative control (stronger effect = lower value) is 56.5% (active). Besides, the result in test [2] was inactive.
With `COc1ccc(CCNCc2c(-c3ccccc3)n(C)c3ccccc23)cc1`, in test [1], the Tl flux remaining, % of negative control (stronger effect = lower value) is 33.5% (active). The FluxOR signal as % of negative control (100 = no effect) in [2] was 72% (active).
On to `COc1ccc(CCC(C)N2CCc3ccccc3C2)cc1` (stereo unspecified), for which the Tl flux remaining, % of negative control (stronger effect = lower value) in test [1] was 25.5% (active). The result in test [2] was inactive.
In the same order, the values of `COc1cccc(CNCCc2c[nH]c3ccccc23)c1OCc1ccccc1F` are 23.5% (active) and “inactive”.
For `c1ccc(CSc2nnc(-c3ccco3)n2Cc2ccccc2)cc1`, in that order: 54% (active) and “inactive”.
For `CCCCCCCCCCOC(=O)Cn1c(COc2ccc(C)cc2)[n+](C)c2ccccc21`, the compound was classed as inactive in test [1] and in test [2].
On to `O=C(CCl)N(Cc1cccc([N+](=O)[O-])c1)c1cccc(Cl)c1`, for which the compound was classed as inactive in [1] and in test [2].
With `Cc1ccc(-c2nn(-c3ccccc3)cc2/C=C2\SC(=S)N(CCCCCC(=O)O)C2=O)o1`, in [1], the compound was called inactive. For the same compound, the FluxOR signal as % of negative control (100 = no effect) in test [2] was 75% (active).
Regarding `O=C(Nc1ccccc1Cl)/C(Cl)=C(\Cl)S(=O)c1ccccc1` (stereo unspecified), in [1], the Tl flux remaining, % of negative control (stronger effect = lower value) is 60.5% (active). Moreover, the FluxOR signal as % of negative control (100 = no effect) in test [2] was 57.5% (active).
On to `Clc1ccc(-c2cc(C3CCNCC3)[nH]n2)c(Cl)c1`, for which the Tl flux remaining, % of negative control (stronger effect = lower value) in [1] is 22.5% (active). Besides, the outcome in test [2] was inactive.
`CCN(CC)CCC(c1ccc2c(c1)OCO2)c1c(OC)cc(OC)c2c(-c3ccccc3)cc(=O)oc12` (stereo unspecified): in [1], the Tl flux remaining, % of negative control (stronger effect = lower value) is 65.5% (active). Also, the result in test [2] was inactive.
With `Cn1c(SCC(=O)N2CCCc3ccccc32)nc2ccccc2c1=O`, the Tl flux remaining, % of negative control (stronger effect = lower value) in test [1] was 71.5% (active). Besides, the FluxOR signal as % of negative control (100 = no effect) in test [2] is 66.5% (active).
`COc1ccc(C(CCNCc2ccccc2F)c2ccc(F)cc2)cc1` (stereo unspecified): the Tl flux remaining, % of negative control (stronger effect = lower value) in test [1] is 39.5% (active). In test [2], the result was inactive.
Take `CC(C)(C)c1cc2cccnc2n1Cc1cccc(F)c1`: the Tl flux remaining, % of negative control (stronger effect = lower value) in test [1] is 72% (active). For the same compound, the outcome in [2] was inactive.
In the same order, the values of `C=CCNC(=S)/N=c1/ccccn1Cc1ccccc1` are 64% (active) and “inactive”.
Consider `COc1ccccc1-c1n[nH]c2c1[C@H](C)CC[C@H]2C(C)C`, for which the result in test [1] and in test [2] was inactive.
As to `CCCOc1ccc(C(=O)C(CCC(CNCC)C(=O)c2ccc(OCCC)cc2)CNCC)cc1` (stereo unspecified), in test [1], the Tl flux remaining, % of negative control (stronger effect = lower value) was 48% (active). In addition, the outcome in [2] was inactive.
On to `COc1ccc(Nc2ncnc3sc(C)cc23)cc1`, for which the compound was called inactive in test [1] and in test [2].
`CC12CN(Cc3ccccc3)CC(C)(CN(Cc3ccccc3)C1)C2=NO`: in test [1], the Tl flux remaining, % of negative control (stronger effect = lower value) was 54.5% (active). Also, the outcome in test [2] was inactive.
In the case of `C(=C\c1ccccc1)/CSc1nnc(-c2cccnc2)n1Cc1ccco1`, in [1], the Tl flux remaining, % of negative control (stronger effect = lower value) was 37% (active). In addition, the outcome in test [2] was inactive.
For `COc1cccc(CN(C)CC(O)COC(c2ccccc2)c2ccccc2C)c1` (stereo unspecified), in that order: 66% (active) and “inactive”.
Take `O=C(Cc1c[nH]c2ccccc12)OCCOC(=O)Cc1c[nH]c2ccccc12`: the Tl flux remaining, % of negative control (stronger effect = lower value) in test [1] is 48.5% (active). For the same compound, the result in test [2] was inactive.
As to `CN(Cc1ccccc1)C(=O)CCc1ccccc1`, the compound was called inactive in test [1] and in test [2].
`CSc1c(SCc2ccccc2)cnn(Cc2ccccc2)c1=O`: the compound was classed as inactive in test [1] and in test [2].
As for `CCCn1c(C2CCCN2c2nc(-c3ccc(C)cc3)cs2)nc2cc(Cl)c(N3CCCCC3)cc21` (stereo unspecified), the call in test [1] and in test [2] was inactive. The activity increase over 3SD of controls in test [3] was 12.5% (active). Moreover, in test [4], the activation over 3SD threshold was -30.1%. Further, the potentiation, less the hit threshold in test [5] was -9.8%. Also, the activity over 3SD threshold in [6] was -27.9%.
`C=CCc1cc(S(=O)(=O)c2ccc(O)c(CC=C)c2)ccc1O`: in [1], the Tl flux remaining, % of negative control (stronger effect = lower value) is 40.5% (active). The result in test [2], in test [7] and in test [9] was inactive. Further, the inhibition in test [8] is 79% (active).
`CN1CCN(CCCCOc2ccccc2-c2ccccc2)CC1`: in test [1], the Tl flux remaining, % of negative control (stronger effect = lower value) is 48.5% (active). Moreover, the result in [2], in test [7] and in test [8] was inactive. Further, the inhibition in test [9] was 27.4% (active).
`O=C(Nc1cccc(-c2cscn2)c1)C1CCN(Cc2ccsc2)CC1`: the Tl flux remaining, % of negative control (stronger effect = lower value) in [1] was 44% (active). The result in test [2] and in test [8] was inactive. Further, the inhibition is 51% (active) in test [7] and 7.1% (active) in test [9].
For the compound `CC1(C)NC(=O)N(CCCCSc2ccc(Cl)cc2)C1=O`, the Tl flux remaining, % of negative control (stronger effect = lower value) in test [1] was 46% (active). In addition, the result in test [2], in test [7] and in test [8] was inactive. Also, the inhibition in test [9] is 40.8% (active).
In the case of `COc1ccc(C(=O)Nc2ncc3c(n2)-c2ccccc2CC3)cc1`, the compound was called inactive in [1], in test [2] and in [10]. Also, the activity increase over 3SD of controls in [3] is -7.8%. For the same compound, the activation over 3SD threshold in [4] was 8.3% (active). Besides, in test [5], the potentiation, less the hit threshold is -1%. The activity over 3SD threshold in [6] was -29.6%.

Source of the values: PubChem BioAssay.
